Experimental data published in PubChem BioAssay (NCATS).
Records with an inconclusive call do not appear. Calls of active or inactive are those of the source. Calls come from the whole dose curve; as a rule, active = well fitted inhibition curve with a large enough effect; inconclusive = small, poorly fitted or top-dose-only effect; inactive = flat fitted curve, though single readings scatter. Where a SMILES comes first, the peptide text is derived from it.

Assays:
Test in all cases: Cytotoxic Profiling of Annotated Libraries Using Quantitative High-Throughput Screening (AID 1296008); note: nearly all actives have a fitted effect of over 60% in size
Details in all cases: Five cell lines viability, CellTiter-Glo ATP luminescence, 48-72 h; max response: stronger effect = lower value
CRL-7250 = system: CRL-7250
In short: (§1)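 Compounds were pin-transferred onto cells and incubated 48 or 72 hr at 37 degree Celsius, 95% humidity. CellTiter-Glo was added, plates sat 10 min at room temperature, then ATP-coupled luminescence was imaged as the viability read-out.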

HEK293 = system: HEK293
In short: as §1

HaCat = system: HaCat
In short: as §1

KB-3-1 = system: KB-3-1
In short: as §1

NIH3T3 = system: NIH3T3
In short: as §1

Measured: max response
% is set by controls: 0 for no effect and ±100 for the full control effect.

CC(=O)O[C@@H]1[C@H](O[C@@H]2O[C@H](CO)[C@@H](O)[C@H](O)[C@H]2O)[C@@H](O[C@@H]2O[C@@H](C)[C@H](O)[C@@H](O[C@@H]3O[C@H](CO)[C@@H](O)[C@H](O)[C@H]3O)[C@H]2O)[C@H](OC(=O)[C@]23CCC(C)(C)C[C@H]2C2=CCC4[C@@]5(C)C[C@H](O)[C@H](O[C@@H]6O[C@H](C(=O)O)[C@@H](O)[C@H](O)[C@H]6O)[C@@](C)(C(=O)O)C5CC[C@@]4(C)[C@]2(C)CC3)O[C@@H]1C (stereo not given in full)
inactive: CRL-7250 -5.6% | HEK293 -5.4% | HaCat | KB-3-1 | NIH3T3

COC(=O)C1(C)CCCC2(C)c3ccc(C(C)C)cc3C(O)C(O)C12 (stereo not given)
inactive: CRL-7250 -3.44% | HEK293 -25.7% | HaCat | KB-3-1 | NIH3T3

COc1cc(O)cc(C)c1C(=O)O[C@H]1[C@@H](O)[C@@H](n2ccc(=O)[nH]c2=O)O[C@@H]1CO
inactive: CRL-7250 -0.148% | HEK293 -4.61% | HaCat | KB-3-1 -0.769% | NIH3T3

CC(=O)NC(Cc1ccccc1)C(=O)NC(C(=O)O)C(C)C (stereo not drawn) (Ac-Phe-Val-OH; configuration not given here)
inactive: CRL-7250 -0.555% | HEK293 | HaCat -2.09% | KB-3-1 4.23% | NIH3T3 4.03%

CC1(CO)CC(O)C2(C)CCC3(C)C(=CCC4C5(C=O)CCC(OC6OC(C(=O)O)C(O)C(O)C6OC6OC(C(=O)O)C(O)C(O)C6O)C(C)(C)C5CCC43C)C2C1 (stereo not given)
inactive: CRL-7250 | HEK293 -10.9% | HaCat | KB-3-1 | NIH3T3

COc1c2ccoc2nc2c(OC)c(O[C@@H]3O[C@@H](C)[C@H](O)[C@@H](O[C@@H]4O[C@H](CO)[C@@H](O)[C@H](O)[C@H]4O)[C@H]3OC(C)=O)ccc12
inactive: CRL-7250 0.0337% | HEK293 -0.274% | HaCat | KB-3-1 9.99% | NIH3T3 -1.67%

C[C@@H]1CC[C@]2(C(=O)O[C@@H]3O[C@H](CO[C@@H]4O[C@H](CO)[C@@H](O)[C@H](O)[C@H]4O)[C@@H](O)[C@H](O)[C@H]3O)CC[C@]3(C)C(=CCC4[C@@]5(C)CC[C@H](O)[C@](C)(C(=O)O)C5CC[C@]43C)[C@@H]2[C@]1(C)O (stereo not given in full)
inactive: CRL-7250 | HEK293 3.94% | HaCat | KB-3-1 2.71% | NIH3T3 -11.7%

C/C=C(\C)C(=O)OC1C2(O)CC3=C4CC(=O)OC(c5ccoc5)C4(C)CCC3C(C)(C2=O)C(C(OC(C)=O)C(=O)OC)C1(C)C (stereo not given)
inactive: CRL-7250 | HEK293 -2.36% | HaCat | KB-3-1 -3.65% | NIH3T3 1.4%

CC(=O)OC1(C)CC(O)C2(O)C=COC(OC3OC(CO)C(O)C(O)C3O)C12 (stereo not given)
inactive: CRL-7250 | HEK293 4.36% | HaCat 0.0573% | KB-3-1 3.54% | NIH3T3

CC1=CC(=O)CC(C)(C)C1/C=C/C(C)OC1OC(COC2OCC(O)C(O)C2O)C(O)C(O)C1O (stereo not given)
inactive: CRL-7250 0.665% | HEK293 -4.28% | HaCat -0.25% | KB-3-1 9.19% | NIH3T3

COC1OC(O)C2(CCC3(O2)C(C)CC2OC(=O)C4(C)CCCC3(C)C24)C1O (stereo not given)
inactive: CRL-7250 | HEK293 -1.02% | HaCat | KB-3-1 -1.51% | NIH3T3 1.38%

COC(=O)C1=COC(OC2OC(CO)C(O)C(O)C2O)C2C(COC(=O)/C=C/c3ccc(O)cc3)C(O)C(O)C12 (stereo not given)
inactive: CRL-7250 | HEK293 0.595% | HaCat | KB-3-1 | NIH3T3 -5.08%

COC(=O)c1ccccc1O[C@@H]1O[C@H](CO[C@@H]2OC[C@@H](O)[C@H](O)[C@H]2O)[C@@H](O)[C@H](O)[C@H]1O
inactive: CRL-7250 0.973% | HEK293 4.14% | HaCat | KB-3-1 -2.26% | NIH3T3

CC(C)=CCc1cc(O[C@@H]2O[C@H](CO[C@@H]3OC[C@](O)(CO)[C@H]3O)[C@@H](O)[C@H](O)[C@H]2O)ccc1O
inactive: CRL-7250 -4.68% | HEK293 1.91% | HaCat | KB-3-1 | NIH3T3

O=C(Nc1ccccc1)Nc1ccc(-c2ccc(C(=O)C3CCCC3C(=O)O)cc2)cc1 (stereo not given)
inactive: CRL-7250 -3.37% | HEK293 -9.05% | HaCat | KB-3-1 | NIH3T3

Cc1ccccc1N1CCN(S(=O)(=O)C[C@]23CC[C@H](C[C@@H]2NC(=O)[C@@H](N)CCS(C)(=O)=O)C3(C)C)CC1
inactive: CRL-7250 1.21% | HEK293 4.97% | HaCat 0.627% | KB-3-1 5.94% | NIH3T3

CC1(C)CC[C@]2(C(=O)O[C@@H]3O[C@H](CO)[C@@H](O)[C@H](O)[C@H]3O)CC[C@]3(C)C(=CCC4[C@@]5(C)C[C@H](O)[C@H](O[C@@H]6OC[C@@H](O)[C@H](O)[C@H]6O)[C@@](C)(CO)C5CC[C@]43C)C2C1 (stereo not given in full)
inactive: CRL-7250 -3.53% | HEK293 -6.93% | HaCat | KB-3-1 9.53% | NIH3T3

O=C(/C=C/c1ccc(O)cc1)O[C@@H]1C[C@@](O)(C(=O)O)C[C@@H](O)[C@@H]1O
inactive: CRL-7250 -19.8% | HEK293 -2.92% | HaCat -16.3% | KB-3-1 5.75% | NIH3T3
